# Screening data (PubChem BioAssay)
# Compounds with a hit are over-represented: about 3% of the library has one in this group of screens.
# p53null 32C kill: qHTS Screen for Compounds that Selectively Target Cancer Cells with p53 Mutations: Cytotoxicity of p53 Null Cells at the Permissive Temperature; Potency, µM (highest dose often 46.1 µM), inactives show top-dose activity change, negative = cytotoxicity, usual class: cytotoxic; H1299-neo p53 null cells, ATP luminescence, 24 h, 32C; actives 0.62% (n = 55,000);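 note: 0% = DMSO only and -100% = full killing by 100 µM tamoxifen; nearly all actives have a fitted effect of over 55% in size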
#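 H1299-neo (p53-null) cells, 600/well, were pre-incubated overnight at 37C, then exposed to compounds at up to 46 uM for 24 hr at 32C. Viability was measured as ATP content by luminescence, and AC50 values came from Hill fits.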
# OvCa metastasis: Primary qHTS assay for Inhibitors of ovarian cancer metastasis using an organotypic tumor microenvironment (TME) model. AID 1963576, 2024. Potency, µM (highest dose often 45.8 µM), without a hit: at the highest dose activity change, negative = inhibition, actives largely listed as inhibitors. actives 0.1% (n = 46,000). SKOV3ip1-GFP adhesion/invasion on 3D omental model, fluorescence;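 note: plate controls were DMSO wells for no effect and tomatine positive control wells for full effect; nearly all actives have a fitted effect of over 65% in size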
#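 Primary human omental fibroblast/mesothelial 3D culture pre-formed 48 h. SKOV3ip1-GFP cells added with compounds (0.36-46 umol/L), incubated 2 h RT/16 h 37 C, fixed; GFP cells quantified at 488/509 nm.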
# PMP22 txn: Cell-based coincidence reporter assay to measure PMP22 gene transcription in S16 Pmp22-F2sN cells - Primary screen | S16 Pmp22-F2sN Schwann cells, FLuc/NLuc coincidence luminescence, 24 h | Potency, µM (highest dose often 57.5 µM), inactives show top-dose activity change, negative = inhibition, actives largely listed as inhibitors | actives 2% (n = 43,000); active = clear falling dose curves in both reporters; inconclusive = both reporters move, but less clearly or upward; inactive = either reporter flat; the % is the NLuc reporter signal
#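 Luminescent read-out of sequential FLuc and NLuc signals from a reporter embedded in the Pmp22 3' UTR of S16 Schwann cells, taken after 24 h compound exposure at 37C; compounds reducing both signals score as inhibitors of expression.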
# mTORC1 inh: Acumen qHTS Assay for Inhibitors of the mTORC1 Signaling Pathway in MEF (Tsc2-/-, p53-/-) Cells: Sytravon; Tsc2-/- p53-/- MEF, phospho-rpS6 immunofluorescence/PI, 24 h; Potency, µM (doses to about 38.3 µM), inactives show top-dose activity change, negative = inhibition, actives largely listed as inhibitors; actives 0.78% (n = 44,000); AID 493208, 2011;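 note: plate controls were DMSO for no effect and rapamycin for full effect; nearly all actives have a fitted effect of over 50% in size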
#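 Compounds act on Tsc2-/-, p53-/- fibroblasts carrying an empty vector for 24 h before fixation and dual staining for phospho-S6 and DNA (propidium iodide). Values are percentages of cells above a rapamycin-defined pS6/PI threshold.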
# p53null 39C tox: qHTS Screen for Compounds that Selectively Target Cancer Cells with p53 Mutations: Cytotoxicity of p53 Null Cells at the Nonpermissive Temperature; H1299 p53-null (neo) cells, 39C, ATPlite viability, 24 h; actives 0.97% (n = 55,000); Potency, µM (highest dose often 46.1 µM), for the others: top-dose activity, negative = cell killing, most hits filed as cytotoxic; AID 904, 2007;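 note: 0% = DMSO only and -100% = full killing by 100 µM tamoxifen; nearly all actives have a fitted effect of over 50% in size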
#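 H1299 lung cancer cells, p53-null (H1299-neo) or expressing p53 A138V (H1299-p53A138V), were plated overnight at 37C, then exposed to compounds at up to 46 uM for 24 hr at 39C. Viability was read by ATP-based luminescence.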
# S16 viability: Cell viability qHTS assay in S16 Pmp22-F2sN cells | S16 Pmp22-F2sN Schwann cells (luciferase reporters placed in the Pmp22 gene) viability, CellTiter-Glo, 24 h | Potency, µM (top dose mostly 57.5 µM), for the others: top-dose activity change, negative = cytotoxicity, actives largely listed as cytotoxic | actives 0.48% (n = 43,000); note: nearly all actives have a fitted effect of over 65% in size
#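 Luminescence from CellTiter-Glo, read by CCD camera after a 15 min room-temperature incubation, served as the viability signal. Reporter Schwann cells (S16 Pmp22-F2sN) had been treated with pin-transferred compounds for 24 h at 37C.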
# * = called active by the depositor; i = inactive; ? = inconclusive; / = not tested or not shown. Unless noted, calls come from the whole dose curve; as a rule, active = well fitted curve in the direction sought with a large enough effect; inconclusive = small, poorly fitted or top-dose-only effect, or another doubt; inactive = no such curve, though single readings can be large; an effect the other way counts as inactive or inconclusive. Unless noted, % is set by controls: 0 for no effect and ±100 for the full control effect; potency is the fitted concentration of half-maximal effect.
SMILES,p53null 32C kill,OvCa metastasis,PMP22 txn,mTORC1 inh,p53null 39C tox,S16 viability
Cc1nn2c(-c3ccccc3)cc(-c3ccccc3)nc2c1-c1ccc(Cl)cc1,10.5%,-5.5%,7.5%,-0.1%,48.7%,9.1%
CCOc1ccc(NC(=O)c2ccc(N)cc2)cc1,11.2µM*,/,/,/,?,/
CCS(=O)(=O)Nc1ccc2[nH]c(O)c(C(=Nc3ccc(CN4CCCCC4)cc3)c3ccccc3)c2c1,/,33.2%,/,/,/,/
O=C(/C=C/c1cn(CC(O)CN2CCCCCC2)c2ccccc12)c1ccc(Br)cc1 (centres undefined),0.5%,-4.7%,?,?,15.8µM*,-9.2%
CC(Sc1nc2ccccc2n1C)C(=O)NC(c1ccccc1)c1ccccc1 (centres undefined),0.3%,/,/,/,-12.5%,/
N#Cc1ccc(NS(=O)(=O)c2ccc(-c3cnc(C4CC4)o3)cc2)cc1,-7.8%,i,?,12.2%,-5.6%,?
COc1cc(OC)cc(C(=O)Nc2cc(-c3nc4ccccc4[nH]3)ccc2C)c1,6.8%,i,-44.1%,-0.3%,-18.3%,-26.9%
CC1CCN(c2cc(N3CCN(C)CC3)ccc2NC(=O)c2cc(C#N)c[nH]2)CC1,/,23.3%,/,/,/,/
O=C(Nc1nnc2n1CCS2)c1cc(C(F)(F)F)cc(C(F)(F)F)c1,7.3%,5.6%,8.91µM*,0.2%,16.2%,?
CCOC(=O)N1CCN(Cc2nc3cc(NC(=O)c4ccc(OC)cc4)ccc3n2C(C)C)CC1,-11.1%,-17.1%,?,?,7.2%,-18.8%
CCOc1cc(CNc2ccc(O)cc2)cc(Cl)c1OCc1ccccc1,11.0%,-11.5%,?,?,?,8.91µM*
O=C(Nc1cccc(S(=O)(=O)Nc2ccc(Cl)cc2)c1)c1cc2c(s1)CCCC2,7.7%,/,/,/,2.82µM*,/
CN(C)c1ccc(C(=O)Nc2cccc(-c3nc4cccnc4s3)c2)cc1,-2.7%,0.0%,?,-4.8%,0.8%,-9.7%
O=C(/C=C/c1cn(CC(O)CN2CCCCCC2)c2ccccc12)c1ccccc1 (centres undefined),-8.9%,-12.1%,?,?,-21.5%,?
C=CC(=O)N1CCc2ccc(-n3c(=O)ccc4cnc5ccc(-c6cnn(C)c6)cc5c43)cc21,/,4.2%,/,/,/,/
O=C(CC12CC3CC(CC(C3)C1)C2)Nc1cccc2nc(NCCNCCO)ccc12,/,16.5%,/,/,/,/
Cc1cc(OCC(=O)NCC2(N3CCN(C)CC3)CCCCC2)cc(C)c1Cl,-8.6%,?,?,5.85µM*,-29.8%,?
N#CC1(c2ccc(NC(=O)c3cccnc3NCc3ccncc3)cc2)CCCC1,/,-15.5%,/,/,/,/
CC[C@@H]1C=C(C)C[C@H](C)C[C@H](OC)[C@H]2O[C@@](O)(C(=O)C(=O)N3CCCC[C@@H]3C(=O)O[C@H](C(C)=C[C@@H]3CC[C@H](Cl)[C@H](OC)C3)[C@H](C)[C@@H](O)CC1=O)[C@H](C)C[C@H]2OC,/,-3.2%,/,/,/,/
CCOc1ccc(CCNC(=O)Cn2c(-c3cccs3)cc3ccccc32)cc1OCC,-8.3%,-1.6%,?,-1.2%,-0.8%,-8.5%
Cc1ccc(-c2cc(C(=O)NCc3cnn(C)c3C)c3ccccc3n2)cc1C,?,-5.7%,-39.3%,-6.7%,0.794µM*,1.0%
Cc1c(C(=O)OCCOc2ccccc2)[nH]c2c1C(=O)CC(c1ccccc1Cl)C2 (centres undefined),11.5%,i,5.32µM*,1.31µM*,?,?
CSc1oc(-c2ccc(F)cc2)nc1S(=O)(=O)c1ccc(Br)cc1,-3.6%,-14.8%,6.2%,-0.8%,-6.7%,-14.6%
CC(C)C[C@H](CC(=O)O)C(=O)N[C@@H](Cc1c[nH]c2ccccc12)C(=O)N[C@@H](C)c1ccccc1,/,5.8%,/,/,/,/
C[C@H]1[C@H](O)O[C@@H]2O[C@@]3(C)CC[C@@H]4[C@H](C)CC[C@@H]1[C@@]24OO3,/,-18.1%,/,/,/,/
SMILES,p53null 32C kill,OvCa metastasis,PMP22 txn,mTORC1 inh,p53null 39C tox,S16 viability
CCN1CCN(C(=O)Cn2ncc3c4ccccc4n(Cc4c(C)cc(C)cc4C)c3c2=O)CC1,8.5%,?,?,16.5µM*,?,?
CCCN(CCC)CC(O)Cn1cc(/C=C/C(=O)c2ccc(C)cc2)c2ccccc21 (centres undefined),?,?,?,-10.1%,?,?
CCOCc1cc(CN2CCN(c3cccc(Cl)c3)CC2)c(O)c2ncccc12,?,-9.2%,5.75µM*,11.7µM*,?,?
COc1cccc(/C=N/Nc2nnc(C)n2N)c1OCc1ccccc1Cl,/,/,/,/,17.8µM*,/
Nc1nc(=O)n([C@H]2CSC(CO)O2)cc1F (some centres undefined),/,3.7%,/,/,/,/
CC1=C(CO)C(=O)O[C@@H]([C@@H](C)[C@H]2CC[C@H]3[C@@H]4C[C@H]5O[C@]56[C@@H](O)C=CC(=O)[C@]6(C)[C@@H]4CC[C@]23C)C1,/,4.69µM*,/,/,/,/
COc1ccc(Nc2c3c(nc4ccc(NC(=O)/C=C/c5cccc(OC)c5OC)cc24)CCCC3)cc1OC,10µM*,5.01µM*,?,3.69µM*,3.16µM*,?
Cc1ccccc1CN1C(=O)C(O)(CC(=O)c2cccc(Br)c2)c2ccccc21 (centres undefined),?,i,?,-14.0%,31.6µM*,-23.8%
CCc1c(C)sc2c1CCN(Cc1ccccc1)C2c1ccccc1 (centres undefined),39.0%,11.1%,5.75µM*,4.4%,8.4%,?
O=C(NCCc1nc2ccccc2n1Cc1ccc(Cl)cc1Cl)c1ccco1,0.5%,-1.8%,?,20.7µM*,?,5.2%
Cc1ccccc1CCNC(=O)c1ccc2c(c1)nc1n2CCCCC1,2µM*,-27.9%,4.4%,-0.5%,1.26µM*,0.1%
COc1cc(OC)c(NC(=O)c2c3c(nc4ccccc24)C(=O)N(C2CCCCC2)C3)cc1Cl,-29.0%,-5.3%,?,-9.5%,?,25.1µM*
